High-throughput results as filed in PubChem.
Rab9 prom act = Rab9 promoter activation | Huh7 Rab9 promoter-luciferase reporter, luminescence, 24 h | actives 2.8% (n = 320,000) | Potency, µM (highest dose often 9.22 µM), inactives show at the top dose activation, negative = inhibition, most hits filed as activators; note: % of control where 0% means no effect; nearly all actives have a fitted effect of over 60% in size
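Luciferase signal after 10 min detection reagent at ambient indicates Rab9 promoter upregulation; stably transfected Huh7 cells were treated 24 h with compound in DMSO at 37 °C, 5% CO2.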
KinaseGlo FLuc = blocks Kinase-Glo luciferase, a counter-screen artifact | Kinase-Glo luciferase, ATP luminescence, 8 min | actives 0.28% (n = 200,000) | Potency, µM (top dose mostly 38.3 µM), inactives show at the top dose activity change, negative = inhibition, actives largely listed as inhibitors | AID 1379; note: % is set by controls: 0 for no effect and ±100 for the full control effect; nearly all actives have a fitted effect of over 60% in size
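Substrate mix (final 50 mM imidazole pH 7.2, 50 mM KCl, 7 mM MgCl2, 10 uM ATP, 0.01% Tween 20, 0.05% BSA) plus pin-tool compound, then Kinase-Glo detection mix; 8 min ambient, luminescence read.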
SMN2 splice up = increases expression of the SMN2 splice variant | AID 1458 | actives 2.8% (n = 210,000) | HEK293 SMN2-luciferase splicing reporter, luminescence, 30-36 h | Potency, µM (titrated, usually from 46.1 µM), without a hit: at the top dose activity change, positive = activation, hits mostly activators; note: % of control where 0% means no effect; nearly all actives have a fitted effect of over 55% in size
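HEK293 cells carry an SMN2 minigene-luciferase reporter in which exon 7 inclusion puts luciferase in frame. Cells were seeded at 2000 cells/well, attached for 10-12 hours, then exposed to compounds for 30-36 hours at 37C before ONE-Glo luminescence.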
NPC1 promoter act = activators of NPC1 promoter; Potency, µM (series often up to 9.22 µM), for inactives: at the top dose activation, most hits filed as activators; actives 2.4% (n = 320,000); Huh7 NPC1 promoter luciferase reporter, 24 h; note: % of control where 0% means no effect; nearly all actives have a fitted effect of over 60% in size
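Compounds in DMSO were transferred onto Huh7 NPC1-luciferase reporter cells pre-incubated 2 h; after 24 h at 37 °C, Amplite reagent was dispensed and luminescence recorded 10 min later.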
FLuc modulator = firefly luciferase modulation, counter-screen for miR-21 project; purified FLuc, Km substrates, luminescence inhibition; P08659; AID 588342; actives 6.9% (n = 360,000); Potency, µM (top dose mostly 57.5 µM), for the others: top-dose activity change, negative = inhibition, hits mostly inhibitors;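 note: plate controls were vehicle for no effect and reference inhibitor for full effect; nearly all actives have a fitted effect of over 55% in size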
Target sequence (P08659 whole entry, looked up): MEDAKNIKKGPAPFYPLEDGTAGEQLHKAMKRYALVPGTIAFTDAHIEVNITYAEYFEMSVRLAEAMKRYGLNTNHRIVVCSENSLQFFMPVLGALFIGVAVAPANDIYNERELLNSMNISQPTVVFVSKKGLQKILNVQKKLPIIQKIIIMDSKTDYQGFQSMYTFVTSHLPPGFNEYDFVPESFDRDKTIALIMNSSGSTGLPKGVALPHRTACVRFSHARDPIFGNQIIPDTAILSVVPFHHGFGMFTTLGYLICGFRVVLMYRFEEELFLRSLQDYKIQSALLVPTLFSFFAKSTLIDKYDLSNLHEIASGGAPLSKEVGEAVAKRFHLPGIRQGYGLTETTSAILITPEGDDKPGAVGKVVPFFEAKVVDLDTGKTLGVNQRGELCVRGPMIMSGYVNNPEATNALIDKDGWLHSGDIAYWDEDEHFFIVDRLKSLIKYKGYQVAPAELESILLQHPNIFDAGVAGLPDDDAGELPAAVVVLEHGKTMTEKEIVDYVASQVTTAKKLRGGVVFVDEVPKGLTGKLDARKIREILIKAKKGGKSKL
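Biochemical qHTS of compounds, final roughly 60 µM downward over six points, against 10 nM purified firefly luciferase using Km concentrations of substrates (10 uM D-luciferin, 10 uM ATP) in Tris acetate pH 7.5 buffer; luminescence output.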
ELG1 genotox = induces genotoxicity in HEK293T cells with luciferase-tagged ELG1. HEK293T ELG1-luciferase reporter, luminescence, 16 h. Potency, µM (highest dose often 46 µM), without a hit: at the top dose activity change, positive = activation, most hits filed as activators. actives 1.3% (n = 330,000); note: % of control where 0% means no effect; nearly all actives have a fitted effect of over 60% in size
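HEK293T cells expressing luciferase-tagged ELG1 were exposed to compound or DMSO vehicle for 16 hr at 37 °C and 5% CO2. Luciferase activity was then measured with ONE-Glo after 30 min at room temperature.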
Active calls of the source: *; ? = inconclusive; · = not tested or not shown. In the library only some 7.4% were active in any assay of this set; here they are far more common. Calls come from the whole dose curve; as a rule, active = well fitted curve in the direction sought with a large enough effect; inconclusive = small, poorly fitted or top-dose-only effect, or another doubt; inactive = no such curve, though single readings can be large; an effect the other way counts as inactive or inconclusive. Potency is the fitted concentration of half-maximal effect.

SMILES	Rab9 prom act	KinaseGlo FLuc	SMN2 splice up	NPC1 promoter act	FLuc modulator	ELG1 genotox
N/C(=N\C(=S)Nc1ccccc1)c1ccccc1	0.71µM*	·	·	0.5µM*	11µM*	?
COc1ccc(Nc2cc3n(c(=O)n2)CCc2cc(OC)c(OC)cc2-3)cc1	0%	·	·	2%	?	15%
Cc1ccc(S(=O)(=O)N/N=C/c2cc([N+](=O)[O-])ccc2O)cc1[N+](=O)[O-]	2%	-1%	-20%	-3%	13µM*	10%
N=C1/C(=C/c2ccc(-c3cccc(C(=O)O)c3)o2)C(=O)N=C2SC=C(c3ccccc3)N12	25%	-1%	17%	0%	24µM*	2%
CCOc1ccc(S(=O)(=O)N2CCN(C(=O)c3ccc(C)c(S(=O)(=O)N4CCOCC4)c3)CC2)cc1	·	·	·	·	·	-10%
N=C1SCC(=O)N1c1nc(-c2ccccc2)cs1	2µM*	-2%	11µM*	2.2µM*	5.4µM*	?
COc1c(-c2ccc(O)cc2)oc2cc(O)cc(O)c2c1=O	0%	·	·	-7%	-11%	16%
COC(=O)c1cc(C(=O)OCC(=O)N(C)c2ccccc2)cc([N+](=O)[O-])c1	-1%	·	·	1%	4%	-1%
Cn1nc(C(=O)NCc2ccccc2)c2ccccc2c1=O	9%	1%	8%	0%	-1%	?
COCC1=C2c3ccccc3[C@H](C[N+](=O)[O-])C(C(=O)OC)(C(=O)OC)CC2C2C(=O)N(c3ccccc3)C(=O)C2C1 (some centres not stated)	·	1%	11%	·	·	·
Cc1cc(C)c2c(-n3cccc3)c(C(=O)O)sc2n1	0.63µM*	-9%	?	1µM*	2.7µM*	?
COc1ccc(C(=O)NC(=S)NCc2ccco2)cc1	23%	·	·	13%	?	5%
Cc1cccc(/N=C/c2nc(-c3ccccc3Br)oc2O)n1	-2%	-3%	-22%	-1%	7.6µM*	2%
COCCNC(=O)c1ccc2c3n(nc2c1)-c1ccc(C)cc1CO3	1.1µM*	·	·	0.71µM*	6.7µM*	?
CCN(CC)C(=O)c1cc(-c2ccc(Br)cc2)on1	3.2µM*	0%	?	2µM*	9.5µM*	?
O=c1oc2ccccc2n1CSc1nc2ccccc2s1	4µM*	-2%	14%	2.8µM*	12µM*	?
Cc1[nH]c2ccccc2c1C(=O)C(=O)Nc1ccc2c(c1)OCO2	?	·	·	?	17µM*	17%
CCOC(=O)C1CCCN(C(=O)C2CCN(c3nnc(C)c4c(C)n(-c5ccccc5)nc34)CC2)C1 (configuration not stated)	·	·	·	·	-10%	·
COC(=O)c1cc(-c2ccc(OC)cc2)on1	-7%	-6%	·	-1%	8.5µM*	1%
Cc1ccc(NC(=S)NC(=O)C2CCC2)cc1C	4µM*	·	·	1.4µM*	9.5µM*	?
COc1ccc(OC)c(/C=C(/C#N)c2nc(-c3ccc(-c4ccccc4)cc3)cs2)c1	·	·	-1%	·	5%	·
Cc1cc(C)nc(N2CCN(C(=O)CCC(=O)Nc3nnc(C(C)C)s3)CC2)n1	15%	·	·	8%	-1%	10%
Cc1ccc2c(c1)SC1=NC(c3ccccc3)(C(F)(F)F)NC(=O)N12 (configuration not stated)	0%	0%	-13%	7%	-3%	0%
CC1CCCN(C(=O)CCc2nnc(-c3ccc4c(c3)OCO4)o2)C1 (configuration not stated)	28%	·	·	?	?	?
O=C(c1ccc(F)cc1)c1ccc(N2CCCC2)cc1	?	-6%	·	?	12µM*	14µM*
Cn1cnc2cc(NC(=O)c3ccco3)ccc21	?	-21%	7.1µM*	2.8µM*	19µM*	7.3µM*
Cc1ccc(-c2cc(C(=O)Nc3cc(C)ccc3O)no2)cc1	?	·	·	?	?	9%
O=C(CSc1nnc(-c2ccco2)o1)N1CCCCC1	3.2µM*	·	·	?	?	19%
